High-throughput results from PubChem.
This is a sample that favours compounds with a hit; in the whole collection about 3.5% have one here.
GDH-TPI inh: GDH-TPI coupling enzyme inhibitors, primary screen, artefact control for M. tuberculosis FBA inhibitor project, biochemical, absorbance, full deck. GDH-TPI coupled enzyme counterscreen, NADH absorbance. inhibition, % at 4.8 µM. 360,000 tested, 1.2% active. AID 588335, 2011; in the data active = inhibition above about 30%;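 note: 0% = DMSO wells and 100% = wells lacking the enzyme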
Rv3671c protease: Rv3671c serine protease inhibitors, primary screen, biochemical, fluorescence polarization, M. tuberculosis H37Rv; P9WHR9; inhibition, % at 5.96 µM; 320,000 tested, 0.048% active; in the data active = inhibition above about 38%;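 note: extracellular domain of Rv3671c used as enzyme; 0% = enzyme with DMSO and 100% = no enzyme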
Mtb hypoxia rep: PubChem AID 1159583; M. tuberculosis hypoxia-regulated fluorescent reporter, fluorescence; fluorescence inhibition, % (no concentration beside the values); 300,000 tested, 0.1% active; in the data active = fluorescence inhibition mostly above about 23%, no sharp cut-off; inactive = mostly below about 17%
FadD28 binding: inhibitors of FadD28 bisubstrate probe binding, primary screen, biochemical, fluorescence polarization, single point. Mycobacterium tuberculosis FadD28 fatty-acid-AMP ligase. 360,000 tested, 0.22% active. inhibition, % at 12.5 µM; in the data active = inhibition above about 8.5%, passing the limit was not always enough
UGM FP inh: M. tuberculosis UGM enzyme inhibitors, primary screen, biochemical, fluorescence polarization, single point; inhibition, % at 10 µM; 320,000 tested, 0.06% active; AID 504406, 2011; purified UGM, fluorescence polarization probe displacement; UDP-galactopyranose mutase (Mycobacterium tuberculosis (strain ATCC 25618 / H37Rv)), …; in the data active = inhibition above about 10%, passing the limit was not always enough
Target sequence (P9WIQ1 whole entry, looked up): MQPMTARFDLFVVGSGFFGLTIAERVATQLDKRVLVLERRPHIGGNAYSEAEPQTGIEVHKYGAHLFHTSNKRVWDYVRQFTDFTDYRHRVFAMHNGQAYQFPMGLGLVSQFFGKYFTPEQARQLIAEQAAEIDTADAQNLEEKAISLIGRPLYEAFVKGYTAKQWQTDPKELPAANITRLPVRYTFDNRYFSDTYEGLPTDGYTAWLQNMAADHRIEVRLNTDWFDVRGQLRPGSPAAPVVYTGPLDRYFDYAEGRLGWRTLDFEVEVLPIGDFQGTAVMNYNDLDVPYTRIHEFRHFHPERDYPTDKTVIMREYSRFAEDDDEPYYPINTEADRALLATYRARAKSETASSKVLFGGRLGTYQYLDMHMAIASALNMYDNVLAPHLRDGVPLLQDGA
Mtb FBA inh: Mtb FBA enzyme inhibitors, primary screen, biochemical, fluorescence, strain H37Rv; Fructose-bisphosphate aldolase (Mycobacterium tuberculosis (strain ATCC 25618 / H37Rv)), …; purified M. tuberculosis FBA, fluorescence read-out; inhibition, % at 1 µM; 360,000 tested, 2.3% active; AID 588726, 2011; in the data active = inhibition above about 27%;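 note: 0% = vehicle and 100% = reference inhibitor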
Starred values were filed as active, the others as inactive.

Results for O=C(Cc1ccc([N+](=O)[O-])cc1)c1ccc(O)cc1O ?
GDH-TPI inh: 50.6*; Rv3671c protease: 2.3; Mtb hypoxia rep: -0.7; FadD28 binding: 1.3; UGM FP inh: 0.5; Mtb FBA inh: 1.5

Results for O=[N+]([O-])c1cccc(/C=N/Nc2nccnc2Cl)c1 ?
GDH-TPI inh: 37.2*; Rv3671c protease: 3.1; FadD28 binding: 0.1; UGM FP inh: 1.2; Mtb FBA inh: 1.0

How did COc1cc(C=NNS(=O)(=O)c2ccccc2)c(OC)c(OC)c1 do in these assays?
Mtb hypoxia rep: -5.6

What do the screens show for `CC(C)C1Oc2ccccc2N(CC(=O)NCCCN2C(C)CCCC2C)C1=O` (stereo not given)?
GDH-TPI inh: 1.9; Rv3671c protease: 2.2; Mtb hypoxia rep: 4.1; FadD28 binding: -0.4; UGM FP inh: -2.1; Mtb FBA inh: 4.9

What do the screens show for `O=C(Nc1cccc([N+](=O)[O-])c1)NC1CCCCCCC1`?
GDH-TPI inh: -8.4; FadD28 binding: 17.6*; UGM FP inh: 1.1; Mtb FBA inh: 0.0

How did O=C(Nc1ccc2nc(-c3ccc(Br)o3)[nH]c2c1)c1cccs1 do in these assays?
GDH-TPI inh: 32.5*; Rv3671c protease: -9.4; FadD28 binding: -7.2; UGM FP inh: 2.1; Mtb FBA inh: 0.8

How did CCCc1[nH]c(=O)c(C#N)c2c1COC(C)(C)C2 do in these assays?
GDH-TPI inh: 8.4; Rv3671c protease: 4.0; Mtb hypoxia rep: 3.5; FadD28 binding: -1.8; UGM FP inh: 0.5; Mtb FBA inh: 11.9

What do the screens show for `CC(=O)Nc1ccc(-c2nc3ccc(NC(C)=O)cc3o2)cc1`?
GDH-TPI inh: 9.7; Rv3671c protease: -2.3; Mtb hypoxia rep: 1.2; FadD28 binding: -0.4; UGM FP inh: -0.1; Mtb FBA inh: active

Results for CC(C)Nc1oc(-c2cccc3ccccc23)nc1C#N ?
GDH-TPI inh: 22.2; Rv3671c protease: 9.2; Mtb hypoxia rep: 11.9; FadD28 binding: 3.9; UGM FP inh: 0.4; Mtb FBA inh: active

Results for Cc1[nH]c2ccccc2c1C=NNC(=O)CNC(=O)c1ccco1 ?
Mtb hypoxia rep: 0.7

How did CON=Cc1ccc(N2CCN(C(=O)c3ccc(C)cc3)CC2)c([N+](=O)[O-])c1 do in these assays?
Mtb hypoxia rep: 3.5

Results for O=C(N/N=C/c1ccc([N+](=O)[O-])o1)c1ccc(O)cc1 ?
GDH-TPI inh: 39.9*; Rv3671c protease: 4.1; FadD28 binding: -0.7; UGM FP inh: -1.7; Mtb FBA inh: -4.6

How did C=C(C)COc1ccc2c(C)c(CC(=O)N3C[C@H]4C[C@@H](C3)c3cccc(=O)n3C4)c(=O)oc2c1 do in these assays?
GDH-TPI inh: 29.4; Rv3671c protease: -10.1; FadD28 binding: -0.4; UGM FP inh: -1.5; Mtb FBA inh: 114.5*

How did COC(=O)C(Oc1ccc2c(-c3ccc(OC)cc3)cc(=O)oc2c1)c1ccccc1 (stereo not given) do in these assays?
GDH-TPI inh: 7.8; Rv3671c protease: 0.9; Mtb hypoxia rep: -2.8; FadD28 binding: -0.2; UGM FP inh: 5.7; Mtb FBA inh: -6.0

Results for S=c1[nH]nc(-c2cc(-c3ccccc3)n[nH]2)n1N=C/C=C/c1ccco1 ?
Mtb hypoxia rep: 14.3

How did Cc1c(OCC(=O)N2CCC(C(=O)O)CC2)ccc2c1oc(=O)c1ccccc12 do in these assays?
GDH-TPI inh: 10.8; Rv3671c protease: 1.1; FadD28 binding: -6.0; UGM FP inh: -3.2; Mtb FBA inh: 142.0*

Results for COc1cc(NC(=O)Nc2cccc(Cl)c2)c(C(=O)O)cc1OC ?
GDH-TPI inh: 13.9; Rv3671c protease: 1.5; Mtb hypoxia rep: -4.9; FadD28 binding: 2.2; UGM FP inh: 1.9; Mtb FBA inh: 145.7*

Results for O=C(O)CCCNc1cc(N2CCN(C(=O)c3ccco3)CC2)c2noc3c2c1C(=O)c1ccccc1-3 ?
GDH-TPI inh: 10.3; Rv3671c protease: 0.7; FadD28 binding: 17.5*; UGM FP inh: 0.6; Mtb FBA inh: -3.3

What do the screens show for `N#Cc1ccc(-c2nc3ccc(Br)cn3c2Cc2ccccc2C(F)(F)F)cc1`?
FadD28 binding: -0.8; Mtb FBA inh: 0.6

How did CC1=NN(c2cccc(C(=O)O)c2)C(=O)/C1=C\C=C\c1ccco1 do in these assays?
GDH-TPI inh: 3.0; Rv3671c protease: 2.2; Mtb hypoxia rep: -3.7; FadD28 binding: 11.3*; UGM FP inh: -0.4; Mtb FBA inh: -12.2

How did COc1cc(C=NCc2ccccc2)ccc1O do in these assays?
GDH-TPI inh: 41.6*; FadD28 binding: -0.6; Mtb FBA inh: -2.4

What do the screens show for `COc1cc(C=NNc2nc(C)cc(C)n2)cc(OC)c1OC`?
Mtb hypoxia rep: 3.3

What do the screens show for `CCC(=O)Nc1c(OC(=O)CC)ccc2c(C)cc(=O)oc12`?
GDH-TPI inh: 9.6; Rv3671c protease: 7.6; FadD28 binding: -1.3; UGM FP inh: -1.6; Mtb FBA inh: 140.2*

How did Oc1ccccc1C=NNC(=S)NN=Cc1ccccc1O do in these assays?
GDH-TPI inh: 44.7*; Mtb hypoxia rep: 8.8; FadD28 binding: -0.2; Mtb FBA inh: -2.1

What do the screens show for `CCOC(=O)c1sc(/N=C/N(C)C)c(C(=O)OCC)c1C`?
GDH-TPI inh: 21.4; Rv3671c protease: -3.7; FadD28 binding: -2.8; UGM FP inh: 3.0; Mtb FBA inh: -0.5

What do the screens show for `CCOC(=O)CN1C(=O)NC(c2ccccc2)C(C(=O)OC)=C1C` (stereo not given)?
Mtb hypoxia rep: -1.6

How did O=c1[nH]c(N/N=C/c2ccccc2Br)nnc1-c1ccccc1 do in these assays?
GDH-TPI inh: 38.6*; Rv3671c protease: -1.0; FadD28 binding: -4.6; UGM FP inh: 1.7; Mtb FBA inh: 0.2

Results for O=C(CC1SC(=NS(=O)(=O)c2ccc(F)cc2)N(c2ccccc2)C1=O)Nc1ccccc1 (stereo not given) ?
Mtb hypoxia rep: -4.9

How did COc1ccc2c(COC(=O)c3cccc(S(=O)(=O)NCC(C)C)c3)cc(=O)oc2c1 do in these assays?
GDH-TPI inh: 0.4; Rv3671c protease: -18.9; Mtb hypoxia rep: 14.1; FadD28 binding: -5.3; UGM FP inh: -1.7; Mtb FBA inh: 41.6*

What do the screens show for `COc1cc(CNc2ccc3[nH]c(=O)[nH]c3c2)ccc1OCc1ccc(F)cc1`?
GDH-TPI inh: 5.5; Rv3671c protease: 3.9; Mtb hypoxia rep: 2.9; FadD28 binding: -2.4; UGM FP inh: 0.1; Mtb FBA inh: -0.6

Results for CC(=NOC(=O)c1ccccc1)c1oc(C)nc1C ?
Mtb hypoxia rep: -7.9

Results for O=C(CN1CCCCC1)N/N=C/c1cccc(Cl)c1 ?
GDH-TPI inh: 2.9; Rv3671c protease: -4.3; FadD28 binding: -1.0; UGM FP inh: 1.1; Mtb FBA inh: 0.4

Results for CC(C)(C)C(=O)OCOC(=O)C1N2C(=O)C(N=CN3CCCCCC3)C2SC1(C)C (stereo not given) ?
Mtb hypoxia rep: -0.5
